Experimental data from the supplement of paper PMC10849652.
About 8,800 targets were measured; listed, in parts, are those with a hit and a random draw of the rest. About 0.5% of all pairs of compound and target were hits.

Tests used:
Test in all cases: log2 fold change, soluble protein after heating vs DMSO (PISA); higher = thermal stabilisation; K562 lysate, 10 uM; active = over 0.2 and 3.5 SD of the protein, either way, in both replicates (recomputed)
alvocidib = compound: CN1CC[C@H](c2c(O)cc(O)c3c(=O)cc(-c4ccccc4Cl)oc23)[C@H](O)C1 [alvocidib]
Outline: (§1)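 Soluble protein was defined as the supernatant remaining after 21,000xg for 90 min, following pooling of heated aliquots and adjustment to 0.5% NP-40 at 4°C. Before that, crude K562 extract at 1 mg/mL protein in PBS pH 7.4 with 1 mM MgCl2 was treated with 10 μM compound for 30 min and heated for 3 min across 48°C-58°C. Quantification used TMTpro 16plex LC-MS/MS with channel sums equalised, and values are log-two fold changes in thermal stability relative to solvent controls from duplicates.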

Tubastatin A = compound: CN1CCc2c(c3ccccc3n2Cc2ccc(C(=O)NO)cc2)C1 [Tubastatin A]
Outline: as §1

[1] = compound: CNC(=O)C1=CC=CC=C1NC2=NC(=NC=C2Cl)NC3=C(C=C(C=C3)N4CCOCC4)OC
Outline: as §1

defactinib = compound: CNC(=O)c1ccc(Nc2ncc(C(F)(F)F)c(NCc3nccnc3N(C)S(C)(=O)=O)n2)cc1 [defactinib]
Outline: as §1

[2] = compound: CNc1nc(-c2ccc3c(N)n[nH]c3c2)cc(N2C[C@@H](C(=O)NC3CCCCC3)CC[C@H]2C)n1
Outline: as §1

encorafenib = compound: COC(=O)N[C@@H](C)CNc1nccc(-c2cn(C(C)C)nc2-c2cc(Cl)cc(NS(C)(=O)=O)c2F)n1 [encorafenib]
Outline: as §1

[3] = compound: COC(=O)[C@H](CCSC)NC(=O)C1=C(C=C(C=C1)NC[C@H](CS)N)C2=CC=CC=C2
Outline: as §1

alisertib = compound: COc1cc(Nc2ncc3c(n2)-c2ccc(Cl)cc2C(c2c(F)cccc2OC)=NC3)ccc1C(=O)O [alisertib]
Outline: as §1

[4] = compound: COc1cc2nc(-c3cc(F)ccc3O)nc(N[C@@H]3CNC[C@H]3C(C)(C)O)c2cc1OC
Outline: as §1

gefitinib = compound: COc1cc2ncnc(Nc3ccc(F)c(Cl)c3)c2cc1OCCCN1CCOCC1 [gefitinib]
Outline: as §1

lapatinib = compound: CS(=O)(=O)CCNCc1ccc(-c2ccc3ncnc(Nc4ccc(OCc5cccc(F)c5)c(Cl)c4)c3c2)o1 [lapatinib]
Outline: as §1

pictilisib = compound: CS(=O)(=O)N1CCN(Cc2cc3nc(-c4cccc5[nH]ncc45)nc(N4CCOCC4)c3s2)CC1 [pictilisib]
Outline: as §1

crizotinib = compound: C[C@@H](Oc1cc(-c2cnn(C3CCNCC3)c2)cnc1N)c1c(Cl)ccc(F)c1Cl [crizotinib]
Outline: as §1

[5] = compound: C[C@H](C1=CC=C(C=C1)C(=O)NC2=C3C=CNC3=NC=C2)N
Outline: as §1

duvelisib = compound: C[C@H](Nc1ncnc2nc[nH]c12)c1cc2cccc(Cl)c2c(=O)n1-c1ccccc1 [duvelisib]
Outline: as §1

gandotinib = compound: Cc1cc(Nc2cc(CN3CCOCC3)c3nc(C)c(Cc4ccc(Cl)cc4F)n3n2)n[nH]1 [gandotinib]
Outline: as §1

tozasertib = compound: Cc1cc(Nc2cc(N3CCN(C)CC3)nc(Sc3ccc(NC(=O)C4CC4)cc3)n2)n[nH]1 [tozasertib]
Outline: as §1

doramapimod = compound: Cc1ccc(-n2nc(C(C)(C)C)cc2NC(=O)Nc2ccc(OCCN3CCOCC3)c3ccccc23)cc1 [doramapimod]
Outline: as §1

bafetinib = compound: Cc1ccc(NC(=O)c2ccc(CN3CC[C@H](N(C)C)C3)c(C(F)(F)F)c2)cc1Nc1nccc(-c2cncnc2)n1 [bafetinib]
Outline: as §1

[6] = compound: Cc1cccc(CC(=O)N2CCc3c2ccc(-c2cn(C)c4ncnc(N)c24)c3F)n1
Outline: as §1

Measured: log2 fold change

MIF4GD isoform 3 (UniProt A9UHW6)
Chain of UniProt A9UHW6 (A9UHW6 whole entry, looked up): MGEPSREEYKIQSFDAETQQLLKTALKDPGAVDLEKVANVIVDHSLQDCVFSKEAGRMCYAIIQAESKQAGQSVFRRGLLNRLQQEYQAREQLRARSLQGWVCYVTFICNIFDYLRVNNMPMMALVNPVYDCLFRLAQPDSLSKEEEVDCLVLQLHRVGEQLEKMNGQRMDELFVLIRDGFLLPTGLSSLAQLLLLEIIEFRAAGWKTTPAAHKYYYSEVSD
inactive: alvocidib 0.021 | Tubastatin A 0.014 | [1] 0.002 | defactinib -0.01 | [2] -0.066 | encorafenib -0.012 | [3] 0.01 | alisertib -0.037 | [4] 0.007 | gefitinib 0.049 | lapatinib -0.008 | pictilisib -0.054 | crizotinib 0.012 | [5] 0.023 | duvelisib 0.041 | gandotinib 0.021 | tozasertib 0.005 | doramapimod 0.025 | bafetinib -0.03 | [6] 0.013

MRPL19 (UniProt P49406)
inactive: alvocidib -0.056 | Tubastatin A -0.119 | [1] -0.036 | defactinib -0.005 | [2] -0.052 | encorafenib -0.003 | [3] 0.042 | alisertib 0.037 | [4] -0.03 | gefitinib 0.043 | lapatinib -0.026 | pictilisib -0.024 | crizotinib -0.071 | [5] -0.094 | duvelisib -0.026 | gandotinib 0.029 | tozasertib 0.014 | doramapimod 0.011 | bafetinib -0.048 | [6] 0.051

MED10 (UniProt Q9BTT4)
Chain of UniProt Q9BTT4 (Q9BTT4 whole entry, looked up): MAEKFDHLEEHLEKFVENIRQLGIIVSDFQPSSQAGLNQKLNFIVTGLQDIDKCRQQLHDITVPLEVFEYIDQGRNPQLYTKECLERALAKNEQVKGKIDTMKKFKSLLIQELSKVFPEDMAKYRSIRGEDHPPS
inactive: alvocidib 0.038 | Tubastatin A 0.041 | [1] 0.042 | defactinib 0.068 | [2] 0.045 | encorafenib 0.11 | [3] -0.185 | alisertib 0.082 | [4] -0.03 | gefitinib -0.045 | lapatinib 0.107 | pictilisib 0.232 | crizotinib 0.016 | [5] -0.024 | duvelisib 0.016 | gandotinib 0.04 | tozasertib -0.057 | doramapimod 0.014 | bafetinib 0.187 | [6] 0.055

MARK2 (UniProt E9PC69)
inactive: alvocidib -0.032 | Tubastatin A -0.049 | [1] -0.187 | defactinib -0.087 | [2] 0.056 | encorafenib 0.181 | [3] 0.211 | alisertib 0.021 | [4] 0.01 | gefitinib -0.03 | lapatinib 0.003 | pictilisib 0.052 | crizotinib -0.14 | [5] 0.131 | duvelisib -0.068 | gandotinib -0.166 | tozasertib -0.233 | doramapimod 0.075 | bafetinib -0.071 | [6] 0.025

LBR (UniProt Q14739)
Chain of UniProt Q14739 (Q14739 whole entry, looked up): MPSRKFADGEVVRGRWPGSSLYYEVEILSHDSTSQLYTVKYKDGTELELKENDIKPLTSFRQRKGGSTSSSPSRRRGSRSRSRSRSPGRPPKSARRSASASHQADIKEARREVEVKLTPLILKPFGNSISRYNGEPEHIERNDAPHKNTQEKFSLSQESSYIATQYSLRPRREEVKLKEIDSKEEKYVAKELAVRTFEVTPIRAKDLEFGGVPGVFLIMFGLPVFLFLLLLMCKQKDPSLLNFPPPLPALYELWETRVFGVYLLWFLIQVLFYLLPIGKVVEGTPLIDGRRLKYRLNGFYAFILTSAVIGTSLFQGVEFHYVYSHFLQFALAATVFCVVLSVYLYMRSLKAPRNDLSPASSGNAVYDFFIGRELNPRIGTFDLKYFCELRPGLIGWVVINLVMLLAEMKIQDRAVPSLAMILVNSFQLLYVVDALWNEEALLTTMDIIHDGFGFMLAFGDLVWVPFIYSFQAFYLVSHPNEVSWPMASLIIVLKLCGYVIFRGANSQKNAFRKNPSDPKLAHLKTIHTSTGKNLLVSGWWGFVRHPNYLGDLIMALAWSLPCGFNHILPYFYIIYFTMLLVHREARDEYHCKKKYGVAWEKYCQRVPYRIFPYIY
inactive: alvocidib 0.072 | Tubastatin A 0.025 | [1] -0.063 | defactinib 0.04 | [2] -0.002 | encorafenib -0.021 | [3] 0.027 | alisertib 0.071 | [4] 0.001 | gefitinib -0.094 | lapatinib -0.071 | pictilisib -0.068 | crizotinib 0.063 | [5] 0.159 | duvelisib -0.039 | tozasertib -0.003 | doramapimod -0.06 | bafetinib -0.114 | [6] -0.096
active: gandotinib -0.285

MLLT11 (UniProt Q13015)
Chain of UniProt Q13015 (Q13015 whole entry, looked up): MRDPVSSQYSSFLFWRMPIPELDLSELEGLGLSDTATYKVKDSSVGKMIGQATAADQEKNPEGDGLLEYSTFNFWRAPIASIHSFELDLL
active: doramapimod 0.447
inactive: alvocidib 0.056 | Tubastatin A -0.052 | [1] 0.108 | defactinib 0.086 | [2] -0.019 | encorafenib 0.138 | [3] 0.099 | alisertib 0.115 | [4] 0.067 | gefitinib 0.023 | lapatinib 0.051 | pictilisib 0.237 | crizotinib 0 | [5] 0.025 | duvelisib 0.002 | gandotinib 0.329 | tozasertib 0.087 | bafetinib -0.017 | [6] 0.084

MECR (UniProt Q9BV79)
Chain of UniProt Q9BV79 (Q9BV79 whole entry, looked up): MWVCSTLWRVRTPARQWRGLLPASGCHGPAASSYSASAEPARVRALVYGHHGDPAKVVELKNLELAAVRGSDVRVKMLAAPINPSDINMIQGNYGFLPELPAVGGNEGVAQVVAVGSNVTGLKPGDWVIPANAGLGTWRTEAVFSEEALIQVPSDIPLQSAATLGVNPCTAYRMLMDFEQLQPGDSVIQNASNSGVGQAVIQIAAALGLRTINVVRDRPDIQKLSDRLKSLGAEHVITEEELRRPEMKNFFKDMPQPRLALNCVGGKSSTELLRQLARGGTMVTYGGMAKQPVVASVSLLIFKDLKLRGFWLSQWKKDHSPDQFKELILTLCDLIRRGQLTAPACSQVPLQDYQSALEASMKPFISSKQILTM
inactive: alvocidib 0.018 | Tubastatin A 0.014 | [1] 0.01 | defactinib 0.007 | [2] 0.053 | encorafenib -0.06 | [3] 0.049 | alisertib 0 | [4] 0.04 | gefitinib -0.011 | lapatinib -0.028 | pictilisib -0.038 | crizotinib 0.007 | [5] -0.11 | duvelisib 0.007 | gandotinib 0.045 | tozasertib 0.007 | doramapimod 0.02 | bafetinib -0.005 | [6] 0.013

MLH1 (UniProt P40692)
Chain of UniProt P40692 (P40692 whole entry, looked up): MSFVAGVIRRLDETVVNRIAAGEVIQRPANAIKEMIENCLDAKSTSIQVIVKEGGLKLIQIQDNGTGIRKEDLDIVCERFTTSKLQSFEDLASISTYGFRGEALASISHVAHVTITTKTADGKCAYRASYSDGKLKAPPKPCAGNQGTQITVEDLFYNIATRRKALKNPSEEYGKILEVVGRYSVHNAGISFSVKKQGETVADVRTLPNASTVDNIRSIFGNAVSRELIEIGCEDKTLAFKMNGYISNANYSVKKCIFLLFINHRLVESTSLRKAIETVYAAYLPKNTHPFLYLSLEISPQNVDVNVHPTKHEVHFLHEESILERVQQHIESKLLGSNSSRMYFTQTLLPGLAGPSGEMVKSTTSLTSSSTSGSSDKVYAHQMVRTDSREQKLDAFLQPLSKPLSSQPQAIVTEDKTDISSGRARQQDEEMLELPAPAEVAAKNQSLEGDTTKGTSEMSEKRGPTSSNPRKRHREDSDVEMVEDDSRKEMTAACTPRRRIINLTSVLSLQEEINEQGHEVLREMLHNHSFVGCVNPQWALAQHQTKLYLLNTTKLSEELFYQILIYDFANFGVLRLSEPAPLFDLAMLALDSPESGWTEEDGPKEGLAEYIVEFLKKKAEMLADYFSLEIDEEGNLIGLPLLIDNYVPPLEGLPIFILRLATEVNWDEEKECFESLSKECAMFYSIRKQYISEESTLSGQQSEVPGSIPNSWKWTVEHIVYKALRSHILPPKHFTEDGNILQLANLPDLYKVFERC
inactive: alvocidib 0.011 | Tubastatin A -0.167 | [1] -0.039 | defactinib 0.004 | [2] -0.013 | encorafenib 0.044 | [3] 0.129 | alisertib -0.01 | [4] 0.048 | gefitinib -0.053 | lapatinib -0.006 | pictilisib 0.001 | crizotinib -0.085 | [5] -0.035 | duvelisib 0.016 | gandotinib -0.04 | tozasertib -0.043 | doramapimod 0.013 | bafetinib -0.063 | [6] 0.038
